# Results reported in the supplement of paper PMC8047044.
# Values joined by “and” are separate entries in the source; they are usually repeats but may differ in a detail not shown here. Identical values can stand only once.
# What was measured:
# Neuro-2a [1] = test: neurite formation score, plate-normalized to DMSO control mean 5.04 (score (0-8 scale)); higher = more or longer neurites; conditions: 1 µM
# Procedure: (§1)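 Neuro-2a mouse neuroblastoma cells in PLL-coated 96-well plates were pre-treated for 1 h in DMEM(+) with each kinase inhibitor at 1 µM, then switched to serum-free DMEM(-) with inhibitor to induce neurite outgrowth and fixed about 2-3 h later. Three blinded observers scored neurite formation from 0 (no neurites) to 8 (long neurites on almost all cells).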
# Neuro-2a [2] = test: as above; conditions: 0.1 µM
# Procedure: as §1, with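 “at 0.1” for “at 1”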
Structure (SMILES),neurite formation score (Neuro-2a [1]),neurite formation score (Neuro-2a [2])
O=C(Nc1cccnc1)c1cc(-c2ccnc(F)c2)ccc1OCc1ccccc1,3.88,5.08
CCS(=O)(=O)c1cccc(-c2cc(C(=O)NC3CCN(C)CC3)c(C)c3[nH]c4ncc(C)cc4c23)c1,2.69,4.58
Oc1cc(O)cc(/C=C/c2ccc(O)c(O)c2)c1 [Piceatannol],4.88,4.75
CC(C)(C)c1cnc(CSc2cnc(NC(=O)C3CCNCC3)s2)o1,4.57,4.38
Cc1c(Cn2c(C)nc3c(C(=O)O)cc(N4CCOCC4)cc32)cccc1C(F)(F)F,4.88,4.08
CC(=O)Nc1nc(C)c(-c2ccc(Cl)c(S(=O)(=O)NCCO)c2)s1,4.57,3.88
CNC(=O)Nc1ccc(-c2nc(N3CC4CCC(C3)O4)c3cnn(C4CCC5(CC4)OCCO5)c3n2)cc1,3.54,4.75
N#CC[C@H](C1CCCC1)n1cc(-c2ncnc3[nH]ccc23)cn1,4.91,5.04
Nc1ccc(C(=O)Nc2cccc(-c3nc(N4CCOCC4)c4oc5ncccc5c4n3)c2)cn1,4.54,4.42
CC1(C)CNc2cc(NC(=O)c3cccnc3NCc3ccncc3)ccc21 [Motesanib Diphosphate (AMG-706)],4.36,4.92
Clc1ccc(Nc2nnc(Cc3ccncc3)c3ccccc23)cc1 [Vatalanib],4.69,4.92
C=CCc1ccc(O)c(-c2ccc(O)c(CC=C)c2)c1 [Honokiol],4.47,2.76
Cc1ccc(C(=O)Nc2ccc(CN3CCN(C)CC3)c(C(F)(F)F)c2)cc1C#Cc1cnc2cccnn12,1.24,3.88
C=CC(=O)N1CCC(Oc2cc3c(Nc4ccc(Cl)c(Cl)c4F)ncnc3cc2OC)CC1 [Poziotinib],4.14,3.76
N#Cc1c(O)c2c(-c3ccc(-c4ccccc4O)cc3)csc2[nH]c1=O,5.69,5.58
COc1cc2c(Oc3ccc4[nH]c(C)cc4c3F)ncnc2cc1OCCCN1CCCC1 [Cediranib (AZD217)],3.91,4.71
O=C1NC(=O)/C(=C/c2cccc(C(F)(F)F)c2)S1,4.36,4.92
CCN(CCCOc1ccc2c(Nc3cc(CC(=O)Nc4cccc(F)c4)[nH]n3)ncnc2c1)CCOP(=O)(O)O,4.91,4.71
O=C(Nc1ccc(-c2ccnc(Nc3ccc(N4CCOCC4)cc3)n2)cc1)C1CCCN1 (centres undefined),4.02,4.92

Structure (SMILES),neurite formation score (Neuro-2a [1]),neurite formation score (Neuro-2a [2])
O=C1NCCCc2c1oc1ccc(O)cc21,5.29,4.58
O=C(c1ccc(/C=C/c2n[nH]c3ccccc23)cc1)N1CCNCC1,6.02,1.92
Nc1nccc(-c2c(-c3ccc(F)cc3)ncn2C2CCCCC2)n1,5.02,5.58
CO[C@@H](C(=O)N1Cc2[nH]nc(NC(=O)c3ccc(N4CCN(C)CC4)cc3)c2C1)c1ccccc1,3.69,4.58
"Cc1cc(Nc2cc(N3CCN(C)CC3)nc(Sc3ccc(NC(=O)C4CC4)cc3)n2)n[nH]1 [VX-680 (MK-0457,Tozasertib)]",5.02,3.58
CC(C)(C)NS(=O)(=O)c1cncc(-c2cc(F)c3nc(N)nn3c2)c1,4.36,4.92
CCCCCCCCCCCCc1ccc(S(=O)(=O)Nc2nncs2)cc1,4.24,5.54
CCn1c(=O)c(-c2ccc(-c3cncs3)cc2Cl)cc2cnc(Nc3ccc(N4CCN(C)CC4)cc3)nc21,4.96,4.25
NC(=O)c1ccc(N(C(N)=O)c2c(F)cccc2F)nc1-c1ccc(F)cc1F,4.63,4.58
Nc1ncnc2n[nH]c(Nc3ccc(F)cc3)c12,4.88,5.08
O=C(O)CCC(=O)Nc1ccc(Br)cn1 [Bikinin],4.54,1.42
O=C1C(c2c(O)[nH]c3ccccc23)=Nc2ccccc21 [Indirubin],4.88,4.42
N#Cc1ccc2[nH]c(O)c(-c3ccc(CN4CCOCC4)cn3)c2c1,4.54,4.08
Cc1ccc(-c2csc3ncnc(SCCC(=O)O)c23)cc1,4.02,4.58
CS(=O)(=O)N1CCN(Cc2cc3nc(-c4cccc5[nH]ncc45)nc(N4CCOCC4)c3s2)CC1,4.24,5.21
CCN(CC)CCNC(=O)c1c(C)[nH]c(/C=C2\C(=O)Nc3ccc(F)cc32)c1C [Sunitinib],5.63,5.58
N#C/C(=C(/N)Sc1ccc(N)cc1)c1ccccc1C(F)(F)F,3.91,4.71
CN(c1ncccc1CNc1nc(Nc2ccc3c(c2)CC(=O)N3)ncc1C(F)(F)F)S(C)(=O)=O,1.57 and 4.24,3.54 and 4.88
